Entries with a potency or affinity are not part of this list. A number with no mark means an inactive call.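 Rule for the calls: active = signal drop whose fitted half-maximal concentration is at most twice the top valid dose, in every test run; inconclusive = mixed calls across runs, poor fit, or flat 30 to 70% inhibition; inactive = wrong direction, flat within 30%, or potency beyond limit.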
Assay: cytotoxicity in PAX8-dependent RMG-1 cells, dose response, cell-based, cherry-pick (AID 687029);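 note: cells exposed to compound for 96 hours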
Settings: RMG-1 viability, CellTiterGlo ATP luminescence, 96 h; series mostly up to 35 µM; activity change, negative = inhibition: at the top concentration
With `CC(=O)OC1CC(OC2C(O)CC(OC3C(O)CC(OC4CCC5(C)C(CCC6C5CCC5(C)C(C7=CC(=O)OC7)C(O)CC65O)C4)OC3C)OC2C)OC(C)C1OC1OC(CO)C(O)C(O)C1O` (configuration not stated) the “activity change, negative = inhibition” value was 14.9%. In the case of `CC12CCC(O)CC1CCC1C2CCC2(C)C(C3=CC(=O)OC3)CCC12O` (configuration not stated), the “activity change, negative = inhibition” value is reported as 12.9%. With `C=Cc1cc(OC)c2c(c1)c(=O)oc1c2cc(OC)c2c(O)ccc(C3OC(C)C(O)C(C)(O)C3O)c21` (configuration not stated) the “activity change, negative = inhibition” value was 28.7%. For `CC(=O)OC(C)(C)/C=C/C(=O)C(C)(O)C1[C@H](O)C[C@@]2(C)C3CC=C4C(CC[C@@H](O)C4(C)C)[C@]3(CO)C(=O)C[C@]12C` (some centres not stated), the “activity change, negative = inhibition” value was 28.9%. In the case of `CC1OC(OC2C=C3CCC4C(CCC5(C)C(c6ccc(=O)oc6)CCC45O)C3(C)CC2)C(O)C(OC2OC(CO)C(O)C(O)C2O)C1O` (configuration not stated), the “activity change, negative = inhibition” value is reported as 3.99%. In the case of `COc1ccc(C[C@H]2NC[C@H](O)[C@H]2OC(C)=O)cc1`, the “activity change, negative = inhibition” value is reported as 11.2%. In the case of `CCCCCCCCCCCCn1ccc(=N)cc1`, the “activity change, negative = inhibition” value is reported as 48.3%. In the case of `N#Cc1ccc2nc(-c3ccc(CN4CCC(n5c(=O)[nH]c6ccccc65)CC4)cc3)c(-c3ccccc3)nc2c1`, the “activity change, negative = inhibition” value is reported as 13.7%. For `COC(=O)C1=C(c2ccc(F)cc2OCc2ccccc2)C[C@@H]2CC[C@H]1N2C(=O)NCc1ccc(C(F)(F)F)cc1`, the “activity change, negative = inhibition” value was 23.9%. In the case of `N#CC(C#N)=NNc1ccc(-n2ccc(C(F)(F)F)n2)cc1`, the “activity change, negative = inhibition” value is reported as 34.6%. With `CN(C)CC(C(=O)Cc1ccccc1)c1ccccc1` (configuration not stated) the “activity change, negative = inhibition” value was 35%. With `CCC(C)C1NC(=O)C(NC(=O)C(CC(C)C)N(C)C(=O)C2CCCN2C(=O)C(C)O)C(C)OC(=O)C(Cc2ccc(OC)cc2)N(C)C(=O)C2CCCN2C(=O)C(CC(C)C)NC(=O)[C@H](C)C(=O)[C@H](C(C)C)OC(=O)CC1O` (some centres not stated) the “activity change, negative = inhibition” value was 24.1%. With `CC(N)C(=O)NC1C2C(=C(O)CC(O)C2O)C(=O)OC1(C)C(Cl)Cl` (configuration not stated) the “activity change, negative = inhibition” value was 23.8%. With `Cc1ccc(C(=O)N[C@@H](C)CN2C3=NC[C@@H](Cc4ccccc4)N3C[C@H]2Cc2ccc(O)cc2)cc1Br` the “activity change, negative = inhibition” value was 20.2%. In the case of `NC(=S)c1cn(C2OC(CO)C(O)C2O)c2ncnc(N)c12` (configuration not stated), the “activity change, negative = inhibition” value is reported as 35.3%. In the case of `CC(=O)OC1CC(OC2C(O)CC(OC3C(O)CC(OC4CCC5(C)C(CCC6C5CC(O)C5(C)C(C7=CC(=O)OC7)CCC65O)C4)OC3C)OC2C)OC(C)C1OC1OC(CO)C(O)C(O)C1O` (configuration not stated), the “activity change, negative = inhibition” value is reported as 26.4%. For `COC1=C(C)C(=O)C2=C(C1=O)C(CO)N1C(C#N)C3CC4C(C1C2N1CCOC41)N3C` (configuration not stated), the “activity change, negative = inhibition” value was 17.4%.

Reference: PubChem BioAssay
